SSB-PriA inh – K. pneumoniae PriA-SSBct interaction inhibition; inhibition, % at 33 µM; 430,000 tested, 0.6% active; AlphaScreen SSBct-PriA binding, biotinylated peptide; AID 1272365; in the data active means inhibition mostly above about 37%, no sharp cut-off; inactive means mostly below about 20%;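 further: plate controls were negative control peptide for no effect and reference peptide for full effect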
Rv3671c protease – inhibitors of M. tuberculosis serine protease Rv3671c. inhibition, % at 5.96 µM. 320,000 tested, 0.048% active. P9WHR9; in the data active means inhibition above about 38%;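 further: extracellular domain of Rv3671c used as enzyme; 0% = enzyme with DMSO and 100% = no enzyme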
FBA Mtb inh – inhibitors of M. tuberculosis fructose-bisphosphate aldolase | 360,000 tested, 2.3% active | AID 588726 | purified M. tuberculosis FBA, fluorescence read-out | inhibition, % at 1 µM; in the data active means inhibition above about 27%;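 further: 0% = vehicle and 100% = reference inhibitor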
Mtb bLac sens – beta-lactam sensitization of Mtb H37Rv. inhibition, % at 25 µM. 330,000 tested, 0.27% active. M. tuberculosis H37Rv growth with meropenem, percent inhibition; call rule not given here;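 further: growth measured after seven days incubation then overnight dye step; 0% = bacteria only wells and 100% = bacteria with antibiotic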
GDH-TPI inh – counter-screen for M. tuberculosis FBA inhibitors: GDH-TPI coupled enzymes; GDH-TPI coupled enzyme counterscreen, NADH absorbance; inhibition, % at 4.8 µM; 360,000 tested, 1.2% active; AID 588335; in the data active means inhibition above about 30%;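 further: 0% = DMSO wells and 100% = wells lacking the enzyme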
Mtb UGM inh – inhibitors of M. tuberculosis UDP-galactopyranose mutase. purified UGM, fluorescence polarization probe displacement. inhibition, % at 10 µM. 320,000 tested, 0.06% active. AID 504406; in the data active means inhibition above about 10%, passing the limit was not always enough
Target sequence (P9WIQ1 whole entry, looked up): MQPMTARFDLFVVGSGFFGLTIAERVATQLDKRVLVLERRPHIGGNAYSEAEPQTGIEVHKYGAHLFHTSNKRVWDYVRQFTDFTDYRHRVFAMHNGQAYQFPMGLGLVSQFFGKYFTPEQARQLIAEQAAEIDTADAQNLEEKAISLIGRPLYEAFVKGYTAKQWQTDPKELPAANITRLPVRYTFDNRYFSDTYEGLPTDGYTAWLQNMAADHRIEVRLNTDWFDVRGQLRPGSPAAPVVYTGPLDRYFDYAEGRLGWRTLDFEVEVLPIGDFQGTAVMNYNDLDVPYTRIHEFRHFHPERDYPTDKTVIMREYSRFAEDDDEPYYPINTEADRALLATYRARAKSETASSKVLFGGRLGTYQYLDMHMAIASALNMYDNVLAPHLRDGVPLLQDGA
* marks the source's active call; other numbers are inactive results; . = not tested or not shown; + = active, no number. Sampled rows, rich in hits. Any-hit rate of the full collection: about 3.2%.

SMILES | SSB-PriA inh | Rv3671c protease | FBA Mtb inh | Mtb bLac sens | GDH-TPI inh | Mtb UGM inh
COc1cc(OC)cc(-c2c(C#Cc3ccsc3)c3cc(-c4cccc5[nH]cc(C=O)c45)ccc3n2C)c1 | -14 | -6 | 6 | 1 | 32* | -3
COC(=O)Cn1c(O)c(N=NC(=O)CNC(=O)c2ccncc2)c2ccccc21 | -3 | -8 | 1 | -2 | 38* | -2
O=C(CCCS(=O)(=O)c1ccc(Cl)cc1)Nc1nc(-c2ccccn2)cs1 | 33* | . | . | . | . | .
CCCc1cc(Nc2c(C)n(C)n(-c3ccccc3)c2=O)n2c(nc3ccccc32)c1C#N | -10 | -3 | 8 | -4 | 13 | -1
COc1ccc(-c2sc3ccc(OC)cc3c2C#CCCO)cc1 | -26 | -29 | 8 | 99 | 18 | 1
Oc1cccnc1N=Cc1c(O)ccc2ccccc12 | 58* | . | . | . | . | .
O=C(Cn1c(=O)n(Cc2ccco2)c(=O)c2cc(Cl)ccc21)NCC1CCCO1 (centres undefined) | 2 | -3 | 6 | -7 | -3 | 0
O=S(=O)(c1cccc2nsnc12)N1CCC(c2ccc3c(c2)OCO3)C1 (centres undefined) | 14 | . | . | . | . | .
COc1ccc(/C=N/NC(=O)c2cc3cc(OC)c(OC)cc3[nH]2)cc1 | . | 13 | 4 | 4 | 42* | -2
COc1cccc(NC(=O)NCC(c2ccsc2)N2CCCCCC2)c1OC (centres undefined) | 4 | . | . | . | . | .
Clc1ccc2[nH]c3c(N4CCC5(CC4)OCCO5)ncnc3c2c1 | -3 | 1 | . | 54 | . | 1
Cc1cc(O)c(C(=O)Nc2cccc(Cl)c2)c(=O)n1Cc1ccco1 | -19 | . | . | . | . | .
NC(=O)CSc1nnc(Cc2c[nH]c3ccccc23)o1 | -8 | . | . | . | . | .
CCOc1cc(/C=N/NC(=O)c2cccnc2)ccc1O | . | 9 | -10 | -1 | 38* | 0
COc1cc2c(cc1NCc1ccccn1)oc1ccccc12 | 17 | -4 | 29* | 99 | 0 | -1
COc1ccc(-n2c(-c3ccc(F)cc3)cnc2SCC(=O)NCc2ccco2)cc1 | 49* | -2 | 3 | 2 | 7 | 4
CCn1cc(Cl)c(C(=O)Nc2ccccc2C(N)=O)n1 | 45* | 8 | 5 | -2 | -1 | -1
CCc1c(C)nc2n(c1=O)CC(C(=O)N1CCN(c3cc(Cl)ccc3C)CC1)CS2 (centres undefined) | -11 | . | . | . | . | .
O=C(Nc1ccc(C(=O)O)cc1)/C(=C\c1ccc2c(c1)OCO2)NC(=O)c1ccco1 | -16 | -1 | -10 | -4 | 20 | 1
CCOCC(=O)Nc1cc(-c2cn3cccnc3n2)ccc1C | -1 | 3 | + | -13 | 14 | -3
c1ccc(CNCCc2c[nH]c3ccccc23)cc1 | 0 | 2 | -1 | -9 | -5 | 0
CCOc1ccccc1N(C)C(=O)c1cc2c(=O)n(CC)c3ccccc3c2s1 | -5 | -15 | 4 | 3 | 42* | -7
Cc1c(C)c2ccc(OCC(=O)N3C[C@H]4C[C@H](C3)c3cccc(=O)n3C4)cc2oc1=O | -9 | . | . | . | . | .
CSc1c2c([nH]c(=O)c1C#N)-c1ccccc1CC2 | . | . | 175* | . | . | .
O=C(N/N=C/C=C\c1ccco1)c1cccnc1 | . | -4 | -3 | 1 | 33* | -1
SMILES | SSB-PriA inh | Rv3671c protease | FBA Mtb inh | Mtb bLac sens | GDH-TPI inh | Mtb UGM inh
COc1cc(/C=C(/C#N)C(=O)NCc2ccccc2)cc(OC)c1OC | -8 | -1 | -1 | 3 | 50* | -1
O=C(Nc1nccs1)c1ccc(-c2ccc(Cl)cc2)o1 | 9 | -15 | 1 | 99 | 54* | 0
COC(=O)C1=CNC=C(C(=O)OC)C1c1ccc(Cl)cc1 | -36 | -6 | + | -3 | 6 | 0
S=C(N=Nc1ccccc1)NNc1ccccc1 | 72* | 14 | -2 | 4 | 8 | -1
S=C1NC2(CCCCC2)Cc2ccccc21 | 44* | 0 | -1 | 2 | 13 | 2
CN(CC1CCCO1)S(=O)(=O)c1ccc(C(=O)Nc2sc3c(c2C(N)=O)CC(C)(C)NC3(C)C)cc1 (centres undefined) | -4 | . | . | . | . | .
CC1=CC2=NC(=O)CC(C)(C(=O)N(CC(=O)NC(C)C)C3CCCC3)N2C=C1 (centres undefined) | . | -1 | . | 1 | . | 5
O=c1cnnc(N/N=C/c2ccc3c(c2)OCO3)[nH]1 | . | 3 | 2 | 0 | 44* | 0
CN(C)/C=C/C(=O)c1ccc([N+](=O)[O-])c(CS(=O)(=O)c2ccccc2)c1 | 7 | -6 | -1 | 5 | 15 | 3
COc1cn(CC(=O)N2CCC(Cc3ccccc3)CC2)c(CO)cc1=O | -10 | . | . | . | . | .
Brc1ccc(-c2cn3ccccc3n2)cc1 | -8 | -2 | 11 | 12 | 11 | -3
CC(=O)/C(N=Nc1ccc(C(=O)O)cc1)=C(\C)O | . | 0 | -5 | -7 | 15 | -3
O=S(=O)(c1ccc(F)cc1)N1N=C(c2ccc(F)cc2)C[C@H]1c1ccc2nccnc2c1 | -21 | . | . | . | . | .
O=S(=O)(Cc1ccccc1)N1CCC(Cn2ccc3cccnc32)CC1 | -12 | . | . | . | . | .
CCC(C)NC(=O)Cn1cnc2sc(C)c(S(=O)(=O)N3CCN(c4ncccn4)CC3)c2c1=O (centres undefined) | 6 | -3 | 3 | 0 | 2 | -1
COc1ccc(-c2nc3ccc(C)cn3c2NCc2ccc3c(c2)OCO3)cc1 | 16 | 0 | 9 | 5 | 6 | -1
Cc1c(OCC(=O)N2CCC(C(=O)NCCCC(=O)O)CC2)ccc2c1oc(=O)c1ccccc12 | -19 | -8 | 133* | 0 | 5 | 3
O=C(N/N=C\c1ccc(Sc2ccccn2)o1)c1cccc(F)c1 | . | 0 | -1 | . | 31* | 2
CCN(CC)c1ccc(C=Nc2ccc(N(C)C)cc2)c(O)c1 | 44 | -24 | -3 | -5 | 54* | 0
C/C(=N\NC(=O)c1cc2ccccc2cc1O)c1cc2ccccc2o1 | . | 18 | -3 | 68 | 60* | 2
CSc1ccc(CC(=O)Nc2nnc(-c3cc(C)n(C)n3)o2)cc1 | 13 | . | . | . | . | .
COc1ccc(N2C3=C(C(=O)CC(C)(C)C3)C(c3cnn(C)c3)C3=C2CC(C)(C)CC3=O)cc1 | -13 | -9 | 112* | 0 | 3 | 3
COc1ccc(OC)c(Nc2nc(CC(=O)NCc3ccccc3OC)cs2)c1 | 17* | . | . | . | . | .
O=c1c2ccccc2oc2cc(NCCCn3ccnc3)ccc12 | 5 | -13 | + | 55 | 23 | 5
C=CCOc1c(CNc2cccc(C(=O)O)c2)cccc1OCC | -15 | -5 | 25 | 4 | 0 | -3
SMILES | SSB-PriA inh | Rv3671c protease | FBA Mtb inh | Mtb bLac sens | GDH-TPI inh | Mtb UGM inh
COc1cc(/C=N/NC(=O)c2ccc(Cl)cc2)ccc1OCC(=O)N1CC(C)OC(C)C1 (centres undefined) | . | -6 | 0 | 7 | 12 | -2
CCN(CC)c1ccc(/C=C2\C(=O)N(c3nnc(C)c(=O)[nH]3)N=C2C)cc1 | 78* | -7 | -5 | -1 | 11 | 2
CCOc1ccc(NC(=O)c2cc3c(=O)n4ccccc4nc3n(CCN3CCOCC3)c2=N)cc1 | 8 | . | . | . | . | .
O=C(c1ccc2c(c1)OCCO2)N(CCCn1ccnc1)c1nc2ccc(F)cc2s1 | 37* | . | . | . | . | .
CS(=O)(=O)c1ccc2nc(NC(=O)c3cccc([N+](=O)[O-])c3)sc2c1 | -16 | -4 | -2 | -2 | 39* | -1
Cn1c(=O)c(N=O)c(N)n(Cc2ccccc2)c1=S | 1 | 15 | -1 | 0 | 32* | -2
CCOC(=O)c1ccc(NC(=O)CSc2nc(-c3ccc(C)cc3)ns2)cc1 | -7 | . | . | . | . | .

Assay outcomes from PubChem BioAssay.
